Measurements taken from PubChem BioAssay (NCI).
Compounds without any hit were thinned out: in the full panel of roughly 79,000, 15% have a hit. Unmarked numbers belong to inactive results. Calls of active or inactive are those of the source. Cut-off read from the data, not from the text of the source: active = growth inhibition above about 70%; inactive = the rest.

Experiment: NCI Yeast Anticancer Drug Screen. Data for the bub3 strain (AID 167)
Details: S. cerevisiae bub3 mutant strain, at 1.2 µM, hits give high values
Outline: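 Whole-cell yeast assay. The mutant strain was incubated with compounds, and growth inhibition was determined by comparison with vehicle-treated cells.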

| SMILES | growth inhibition |
| --- | --- |
| CCC/C(Cl)=N\OC(=O)Nc1cccc(C(F)(F)F)c1 | 34% |
| [O-][n+]1c2ccc(O)cc2nc2ccc(Cl)cc21 | 5% |
| Clc1ccccc1C1OC1c1ccccc1Cl (centres undefined) | -56% |
| c1ccc2c(c1)c1ncccc1c1nccnc21 | 4% |
| CC(=O)Nc1ccc2c(c1)C(=Nc1ccc(C(=O)O)cc1)c1ccccc1-2 | -2% |
| COc1ccc(OC)c2cc3ccccc3cc12 | 22% |
| COc1cc(C2c3cc4c(cc3OC(NNc3ccccc3)C2C)OCO4)cc(OC)c1OC (centres undefined) | 7% |
| O=C1c2cc([N+](=O)[O-])ccc2-c2cccc(F)c21 | -4% |
| CCCCCCCCCCCC(=O)N(C)C | 3% |
| CCCCCCCCCCCC1=C(O)C(=O)C=C(O)C1=O | -10% |
| Cc1ccc(CSC(N)=Nc2ccccc2)cc1C | 4% |
| CCCCCCCCCCC1CCC(=O)O1 (centres undefined) | -3% |
| O=[N+]([O-])c1cc(CCl)ccc1CCl | -18% |
| Nc1ccc2c(c1)C(=O)c1cccc(N)c1C2=O | -1% |
| CCCCCCCCCCNC(=O)OCC | 2% |
| CC1=C(C)Cc2c(O)ccc(O)c2C1 | -3% |
| COc1ccc2c(c1)C(=O)c1ccccc1C2 | 42% |
| CCC(=O)OCCn1c2nc(=O)[nH]c(=O)c-2nc2cc(C)c(C)cc21 | -7% |
| O=C(OCCN1CCCCCC1)C(c1ccsc1)C1CCCCC1 (centres undefined) | 4% |
| Oc1c(Br)cc(Br)cc1C1CCCCC1 | 7% |

| SMILES | growth inhibition |
| --- | --- |
| CC1(C)[C@@H]2CC[C@]1(C)[C@H](OC(=O)CSC#N)C2 | 2% |
| S=C(N/N=C(/c1ccccc1)c1ccccn1)N1CCCCCC1 | 4% |
| Cc1ccc2[nH]c3c(C)c4cc[n+](C)cc4c(C)c3c2c1 | 10% |
| CNC(=O)OCc1c(COC(=O)NC)c(-c2ccc(-c3ccccc3)cc2)n(C)c1C | -10% |
| COc1ccccc1/C=C1\Sc2scc(-c3cccc([N+](=O)[O-])c3)[n+]2C1=O | 70% (active) |
| O=[N+]([O-])c1ccc2c(c1)C(N1CCN(CCO)CC1)Cc1ccc(F)cc1S2 (centres undefined) | -1% |
| Cc1ccc(CCC2=CCCc3c2ccc2ccccc32)cc1 | -4% |
| O=[N+]([O-])c1cccc2nccc(NCCCO)c12 | -12% |
| Cc1ccc(-n2cc(-c3ccc(Cl)cc3)c(C#N)c2N)cc1 | -6% |
| Cc1ccc(S/N=C\c2ccccc2O)cc1 | -4% |
| O=C(O)C1OC1(c1cccc(Cl)c1)c1ccccc1Cl (centres undefined) | 0% |
| NC(=S)N/N=C\c1nccc2ccccc12 | -9% |
| Clc1cccc(C(Nc2nncs2)Nc2nncs2)c1Cl | 0% |
| O=C(OCC=C1CCCC1)c1cc([N+](=O)[O-])cc([N+](=O)[O-])c1 | -6% |
| O=C(Nc1ccccc1)C(=O)C(C(=O)c1ccccc1)C(c1ccccc1)c1ccccc1 (centres undefined) | 2% |
| N#CN1C2CCC1CC(=O)C2 | 14% |
| COc1ccccc1C(=O)OCC1CCCN2CCCCC12 (centres undefined) | -9% |
| CCNc1nnc(CSc2nc(-c3ccccc3)c(-c3ccccc3)[nH]2)s1 | -10% |
| O=C1c2ccccc2-c2n[nH]c3cccc1c23 | -1% |
